Screening data deposited in PubChem by National Center for Advancing Translational Sciences (NCATS).
In the library only some 19% were active in any assay of this set; here they are far more common.
HT1080 IDH1KD tx: toxicity to HT-1080 IDH1 knockdown cells (counter line); 360,000 compounds, 2% hits; HT-1080 IDH1 knockdown viability, ATP luminescence, 48 h; Potency, µM (highest dose often 46.1 µM), for inactives: at the highest dose activity, negative = toxicity, hits mostly cytotoxic; AID 686971;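 further: potency means the concentration at half of the fitted maximal effect; 0% = DMSO wells and -100% = cell-free medium wells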
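Luminescent ATP read-out (CellTiter-Glo, 10 min at room temperature) after 48 h compound exposure at 37 °C gave viability of IDH1-knockdown HT-1080 cells. Activity was normalised to DMSO and cell-free wells, then fitted as concentration-response curves.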
IL1B secr inh: inhibitors of inflammasome signaling (IL-1 beta secretion); THP-1 LPS/ATP IL-1B secretion, AlphaLISA, 16 h; hits give low values; activity change, % at 57.5 µM; AID 743279; 360,000 compounds, 4.7% hits; in the data active means activity change below about -50%; inconclusive means mostly about -30% to -49%
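THP-1 cells pretreated 1 hr with compounds (up to 57.5 uM final), then stimulated with LPS (250 ng/mL final) plus ATP (1.25 mM final); secreted IL-1B measured by AlphaLISA after 16 hr, decreased signal indicating inhibition.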
ELG1 repair inh: ELG1-dependent DNA repair inhibition; HEK293T ELG1-luciferase reporter, luminescence, 16 h; DNA damage induced by 5-fluorouridine; Potency, µM (highest dose often 46.1 µM), for inactives: at the highest dose activity change, negative = inhibition, most hits filed as inhibitors; 330,000 compounds, 2.3% hits; AID 504467; further: potency means the concentration at half of the fitted maximal effect; nearly all actives have a fitted effect of over 55% in size
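Cells (2,000 per well) received 5-fluorouridine plus test compound or DMSO and were incubated 16 hr at 37 °C, 5% CO2. Luciferase activity was read by luminescence 30 min after ONE-Glo addition; signal suppression marked inhibition of damage-induced ELG1 function.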
DT40 TDP1 CPT: DT40-hTDP1 cell growth loss with CPT | chicken DT40 Tdp1-/-;hTDP1 cells + 20 nM CPT, ATP luminescence, 48 h | Potency, µM (series often up to 46.2 µM), inactives show top-dose activity change, negative = growth inhibition, most hits filed as inhibitors | 420,000 compounds, 12% hits | AID 686979; further: potency means the concentration at half of the fitted maximal effect; nearly all actives have a fitted effect of over 55% in size
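Chicken DT40 Tdp1-/- cells complemented with human TDP1, 400 cells/well, exposed to compounds plus 20 nM camptothecin for at least 48 h at 37 C; viability read as ATP content by CellTiter-Glo luminescence.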
DT40 TDP1 no CPT: qHTS for Inhibitors of human tyrosyl-DNA phosphodiesterase 1 (TDP1): qHTS in cells in absence of CPT; Potency, µM (top dose mostly 46.2 µM), without a hit: at the top dose activity change, negative = growth inhibition, usual class: inhibitors; AID 686978, 2013; 420,000 compounds, 15% hits; DT40 Tdp1-/- hTDP1 cells, no CPT, ATP luminescence, 48 h; further: potency means the concentration at half of the fitted maximal effect; nearly all actives have a fitted effect of over 55% in size
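No-CPT arm: Tdp1-/-;hTDP1 DT40 cells (400/well) plus compounds, incubated ≥48 hr at 37 °C. Readout CellTiter-Glo luminescence.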
HT1080NT lethal: kills 2HG-producing HT-1080-NT fibrosarcoma cells; HT-1080-NT fibrosarcoma viability, CellTiter-Glo ATP luminescence, 48 h; Potency, µM (doses to about 46.1 µM), inactives show top-dose activity, negative = less viability, actives largely listed as cytotoxic; 360,000 compounds, 1.6% hits;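 further: NT is the 2HG producing partner of a matched IDH1 knockdown line; potency means the concentration at half of the fitted maximal effect; 0% = DMSO-treated cells and -100% = media-only wells without cells; nearly all actives have a fitted effect of over 55% in size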
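Viability by CellTiter-Glo luminescence after 48 h compound exposure at 37C of HT-1080-NT cells (750/well, RPMI, 5% FBS). % activity scaled between DMSO wells and medium-only wells, then curve-fitted and categorized by curve class.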
Numbers without * were called inactive; i = inactive; ? = inconclusive; . = no result shown; [ ] = remark or other dose. Unless noted, the call rests on the fitted dose curve; in most records, active means well fitted curve in the direction sought with a large enough effect; inconclusive means small, poorly fitted or top-dose-only effect, or another doubt; inactive means no such curve, though single readings can be large; an effect the other way counts as inactive or inconclusive. Unless noted, on the % scale 0 is the no-effect control and ±100 the full control effect.

SMILES	HT1080 IDH1KD tx	IL1B secr inh	ELG1 repair inh	DT40 TDP1 CPT	DT40 TDP1 no CPT	HT1080NT lethal
N#C/C(=C/c1ccccc1[N+](=O)[O-])c1nnc2n1CCCCC2	18.1%	-2.2	9.1%	12.0%	-2.2%	17.3%
COCCn1ccc2c(OCC(=O)Nc3cc(OC)ccc3OC)cccc2c1=O	-1.7%	-9.5	?	?	14.6µM*	-0.4%
O=C1N/C(=C\c2ccc(O)cc2)C(=O)c2ccccc21	17.8µM*	-3.8	14.6%	3.16µM*	7.08µM*	?
CC(=O)NC(c1ccccc1)c1nc(-c2ccccc2)cs1 (centres undefined)	30.0%	3.1	.	?	-7.8%	?
CCCc1nn2c(=O)cc(COC(=O)c3cccs3)nc2s1	.	.	.	-28.6%	?	.
COc1cc(C(=O)C(=O)N2CCC(Cc3ccccc3)CC2)cc2ccccc12	-23.5%	1.5	.	16.4µM*	23.1µM*	-17.5%
COc1ccc(-c2c(C#N)c(N)nc3sc(C(=O)c4ccccc4)c(N)c23)cc1	14.2%	-6.6	?	?	23.1µM*	1.4%
COC(=O)c1ccccc1NC(=O)NCc1ccc2c(c1)CCN2C(=O)c1ccccc1	.	.	.	23.1µM*	16.4µM*	.
NC(=O)N/N=C/c1c(O)ccc2oc3c(c12)CCCC3	-8.4%	-98.0*	-19.0%	?	?	-18.5%
CCN1CCc2c(sc(-n3cccc3)c2C(C)NC(=O)Nc2ccc(C(=O)OC)cc2)C1 (centres undefined)	.	.	.	18.4µM*	18.4µM*	.
CC1(C(=O)NCCC(F)(F)F)Cc2c(-c3cccc(C(N)=O)c3)ccnc2O1 (centres undefined)	?	-8.7	.	?	0.82µM*	?
O=C(Nc1ccc(Cl)cc1C(F)(F)F)C(Sc1nnc(-c2cccs2)o1)c1ccccc1 (centres undefined)	10.3µM*	-12.1	-21.7%	?	20.6µM*	?
Cc1ccc2c(c1)COc1c3ccc(C(=O)O)cc3nn1-2	-18.1%	3.8	?	-16.7%	-18.2%	-27.4%
COC(=O)C(C)Nc1cccc(Br)c1 (centres undefined)	2.1%	5.3	10.1%	-0.9%	0.6%	0.0%
NC(=S)N/N=C/c1ccccc1	-0.6%	15.2	17.4%	-2.3%	-22.8%	5.6%
Cc1cc([N+](=O)[O-])ccc1NCc1ccc2ccccc2c1	-9.5%	0.0	1.8%	?	18.4µM*	-24.5%
NS(=O)(=O)c1ccc(NC(=O)COC(=O)c2cc([N+](=O)[O-])ccc2Cl)cc1	-4.3%	-89.9*	-5.4%	2.7%	6.7%	6.0%
O=C(O)CSc1nnc(CSc2nc3ccccc3s2)n1-c1ccccc1	11.3%	-0.5	-6.2%	-11.2%	-10.3%	14.0%
O=C(Cn1c(=O)[nH]c2ccccc2c1=O)N1CCN(Cc2ccc3c(c2)OCO3)CC1	-2.2%	6.9	23.1µM*	?	?	0.1%
CN(C)c1ccc(CNc2nc3cc(-c4ccc(F)cc4)sc3c(=O)n2C)cc1	?	9.6	.	?	?	-18.6%
COc1ccc(NC(=O)CN2C(=O)CSc3ccc(S(=O)(=O)N(C)C)cc32)cc1Cl	.	.	.	23.1µM*	?	.
CCN(CC(=O)NCc1ccc(F)cc1)CC(=O)NC1CCCC1	-6.7%	-0.4	-2.8%	6.6%	-26.9%	-5.0%
COc1ccc(C(CNC(=O)c2cc3ccccc3o2)N2CCCCC2)cc1 (centres undefined)	-1.2%	?	1.9%	?	20.6µM*	-7.7%
COC1=CC(=O)C(O)=C/C1=C\C=C\c1ccccc1	.	.	.	2.59µM*	4.61µM*	.
CCc1ccccc1NC(=O)Cn1c(-c2nonc2N)nc2ccccc21	.	.	.	0.5%	-5.0%	.
SMILES	HT1080 IDH1KD tx	IL1B secr inh	ELG1 repair inh	DT40 TDP1 CPT	DT40 TDP1 no CPT	HT1080NT lethal
CC1(C)N=C(N)N=C(N)N1c1ccc(OCCCOc2ccccc2)c(Cl)c1	2.06µM*	?	2.59µM*	1.84µM*	2.31µM*	?
COc1cc(C(=O)C(=O)N2CCN(c3ccccc3)CC2)cc(OC)c1OC	7.31µM*	40.1	.	3.66µM*	3.66µM*	?
O=S(=O)(c1ccccc1)N1N=C(c2ccccc2)CC1c1ccccc1 (centres undefined)	-19.2%	-3.8	-14.3%	?	?	5.4%
CN(Cc1ccccc1)C(=O)CSc1n[nH]c(N)n1	1.1%	-3.6	-21.8%	6.2%	2.7%	1.4%
COc1ccc(CCNc2nc(SCc3ccccc3F)nc3ccccc23)cc1OC	.	.	.	3.66µM*	3.66µM*	.
Cc1ccc2c(c1)C1(C)C(C(C)(C)N2C=O)C1(Cl)Cl (centres undefined)	1.4%	-6.3	-8.8%	-22.6%	10.3µM*	-6.4%
Cn1nc(-c2ccccc2)c(C(O)c2ccccc2C(F)(F)F)c1Cl (centres undefined)	11.1%	8.7	-21.7%	-24.9%	-22.5%	8.8%
COc1ccccc1-c1cnn2c(NCCc3ccccc3)cc(C)nc12	-5.8%	?	?	3.8%	?	-5.3%
Cc1nn(Cc2c(F)c(F)c(F)c(F)c2F)c(C)c1NC(=O)c1ccnn1C	12.5%	7.0	-7.1%	-3.1%	17.6%	12.9%
COc1ccc(-c2cnc3c(NC(C)=O)cc(-c4ccccc4OC)cn23)cc1OC	25.9µM*	.	.	11.6µM*	-82.8%	?
CCOCCCNC1=C(Cl)C(=O)c2ccccc2C1=O	-6.2%	33.0	-24.3%	5.8µM*	6.51µM*	12.5%
COc1ccc(-c2[nH]c(-c3ccccc3)nc2SCC(=O)NCc2ccco2)cc1OC	-10.2%	-9.3	?	-7.1%	-29.6%	0.0%
CCOc1cc(CNCc2ccccc2)ccc1OCC(=O)NC1CCCCC1	1.3%	-5.7	-7.7%	18.4µM*	16.4µM*	-14.4%
CCC(=O)Nc1ccc(C(=O)N/N=C/c2cccnc2)cc1	9.0%	18.6	12.7%	-8.5%	22.8%	6.0%
Cc1ccc(C)c(Cn2c(=O)n(CCCC(=O)NCc3ccco3)c(=O)c3sccc32)c1	9.2µM*	12.7	?	23.1µM*	11.6µM*	?
Oc1ccc(C[C@H]2CNC(=S)N2CC2CCCN2C[C@H](Cc2ccc(O)cc2)N2C[C@H](Cc3ccc(O)cc3)N(CC3CCCCC3)C2=S)cc1 (some centres undefined)	?	0.0	.	7.31µM*	5.8µM*	16.4µM*
COCCN1CCN(C(=O)c2cnn(-c3nccc(-c4ccco4)n3)c2C2CC2)CC1	.	.	.	-0.4%	-3.8%	.
CN(C)Cc1c(C(=O)N/N=C/c2cccc(OCc3ccc(F)cc3)c2)nnn1-c1nonc1N	10.1%	12.2	?	-2.4%	-11.2%	11.1%
